# Test results taken from PubChem BioAssay (EPA / NIEHS).
# Records with an inconclusive call do not appear. Some compounds were tested as several samples or in several runs, with calls that do not always agree. Active and inactive are the calls of the source. Rule for the calls, unless noted: active = hit-call score of the fitted dose curve at least 0.9, where 1 is the maximum; inactive = score below 0.9.
# Columns and labels:
# [1] = ATG_GRE_CIS: Attagene CIS-FACTORIAL HepG2 Assay for human Glucocorticoid Response Elements (GRE) (AID 2282947); details: HepG2 GRE cis-reporter, Attagene multiplex mRNA; actives raise or lower the signal
# Method in brief: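 Transiently transfected HepG2 cells carrying GRE cis-reporter units (endogenous TF activity) dosed 24 h; reporter mRNA quantified by RT-PCR, 6-FAM labelling, HpaI digestion and capillary electrophoresis. Bidirectional fit versus DMSO baseline.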
# [2] = ATG_ISRE_CIS: Attagene CIS-FACTORIAL HepG2 Assay for human Interferon Regulatory Factor 1 (IRF1) binding to an Interferon-Stimulated Response Element (ISRE) (AID 2282948); details: HepG2 ISRE cis-reporter (Attagene), mRNA transcription readout; actives raise or lower the signal
# Method in brief: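 Quantitation relies on labelled RT-PCR fragments separated by capillary electrophoresis. Human HepG2 cells bearing cis-promoter reporter constructs were treated 24 h; DMSO served as baseline for bidirectional fitting.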
# [3] = target: Hypoxia-inducible factor 1-alpha (Homo sapiens) (UniProt Q16665); assay: ATG_HIF1a_CIS: Attagene CIS-FACTORIAL HepG2 Assay for human Hypoxia Inducible Factor 1 (HIF1A) (AID 2282951); details: HepG2 Attagene cis-factorial HIF1a reporter transcription; actives raise or lower the signal
# Hypoxia-inducible factor 1-alpha (Homo sapiens), sequence (Q16665 whole entry, looked up): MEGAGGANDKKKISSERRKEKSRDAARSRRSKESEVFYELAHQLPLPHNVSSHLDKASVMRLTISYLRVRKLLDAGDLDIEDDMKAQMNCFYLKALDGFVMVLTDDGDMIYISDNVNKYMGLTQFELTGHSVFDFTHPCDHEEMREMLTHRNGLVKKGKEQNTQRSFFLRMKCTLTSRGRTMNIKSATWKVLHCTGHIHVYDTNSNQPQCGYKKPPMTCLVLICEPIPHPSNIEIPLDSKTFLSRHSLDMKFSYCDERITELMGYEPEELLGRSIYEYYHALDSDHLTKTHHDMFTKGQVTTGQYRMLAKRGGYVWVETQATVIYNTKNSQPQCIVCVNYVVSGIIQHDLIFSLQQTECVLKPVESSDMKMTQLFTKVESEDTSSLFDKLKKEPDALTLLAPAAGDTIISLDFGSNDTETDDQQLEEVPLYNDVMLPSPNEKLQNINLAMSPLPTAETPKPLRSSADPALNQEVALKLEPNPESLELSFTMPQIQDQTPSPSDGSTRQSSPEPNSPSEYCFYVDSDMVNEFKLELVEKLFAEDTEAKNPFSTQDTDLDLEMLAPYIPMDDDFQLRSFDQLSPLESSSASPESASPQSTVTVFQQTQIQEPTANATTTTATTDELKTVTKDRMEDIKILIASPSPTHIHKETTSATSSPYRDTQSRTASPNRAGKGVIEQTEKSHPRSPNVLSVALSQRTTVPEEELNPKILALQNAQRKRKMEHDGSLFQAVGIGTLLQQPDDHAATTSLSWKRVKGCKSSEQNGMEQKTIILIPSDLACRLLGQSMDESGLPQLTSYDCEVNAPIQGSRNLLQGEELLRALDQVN
# Method in brief: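 After 24 h chemical exposure of reporter-transfected HepG2 cells, reporter cDNA was PCR-amplified, labelled by 6-FAM primer extension (2 min 95 C, 20 s 68 C, 10 min 72 C), HpaI-cut (2 h, 37 C) and analysed by CE.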
# [4] = target: Heat shock factor protein 1 (Homo sapiens) (UniProt Q00613); assay: ATG_HSE_CIS: Attagene CIS-FACTORIAL HepG2 Assay for human Heat Shock Transcription Factor 1 (HSE) (AID 2282953); details: HepG2 HSE cis-reporter, Attagene RNA transcription; actives raise or lower the signal
# Heat shock factor protein 1 (Homo sapiens), sequence (Q00613 whole entry, looked up): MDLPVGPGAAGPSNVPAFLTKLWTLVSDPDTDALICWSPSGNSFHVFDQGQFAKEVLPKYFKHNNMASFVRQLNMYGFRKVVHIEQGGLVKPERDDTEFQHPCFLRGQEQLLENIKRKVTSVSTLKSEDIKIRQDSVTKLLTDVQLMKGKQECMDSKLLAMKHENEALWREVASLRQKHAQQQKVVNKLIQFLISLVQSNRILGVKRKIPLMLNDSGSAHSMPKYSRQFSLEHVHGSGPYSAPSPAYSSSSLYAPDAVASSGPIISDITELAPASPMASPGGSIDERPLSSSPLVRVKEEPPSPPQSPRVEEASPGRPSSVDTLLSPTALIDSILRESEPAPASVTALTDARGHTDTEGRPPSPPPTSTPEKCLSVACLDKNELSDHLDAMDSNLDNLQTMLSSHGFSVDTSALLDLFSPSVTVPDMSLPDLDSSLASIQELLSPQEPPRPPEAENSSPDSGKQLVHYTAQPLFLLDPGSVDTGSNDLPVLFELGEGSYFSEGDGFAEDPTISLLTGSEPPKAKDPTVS
# Method in brief: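 After a 24 h incubation with test chemical, transfected HepG2 cells were harvested for RNA; reporter transcripts were measured by RT-PCR and capillary electrophoresis. Values reflect gain or loss of signal relative to DMSO.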
# [5] = ATG_MRE_CIS: Attagene CIS-FACTORIAL HepG2 Assay for human Metal Responsive Element (MRE) (AID 2282954); details: HepG2 MRE cis-reporter transcription, Attagene multiplex; actives raise or lower the signal
# Method in brief: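 HepG2 cells transiently transfected with cis-element-driven reporter units; mRNA measured 24 h after dosing. Reporter transcripts quantified by RT-PCR, FAM labelling, HpaI digestion and capillary electrophoresis; bidirectional fit versus DMSO.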
# [6] = ATG_PBREM_CIS: Attagene CIS-FACTORIAL HepG2 Assay for human Phenobarbital-responsive Enhancer Module (PBREM) (AID 2282955); details: HepG2 PBREM cis-reporter, Attagene multiplexed transcription; actives raise or lower the signal
# Method in brief: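 Measures endogenous factor action on a phenobarbital-responsive enhancer module. HepG2 transiently carrying cis reporters, 24 h treatment, mRNA read-out by RT-PCR plus capillary electrophoresis.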
# [7] = target: Nuclear receptor subfamily 4 group A member 2 (Homo sapiens) (UniProt P43354); assay: ATG_NURR1_TRANS: Attagene TRANS-FACTORIAL HepG2 Assay for human Nuclear Receptor Related Protein 1 (NURR1) (AID 2282985; active = hit-call score of the fitted dose curve at least 0.9, where 1 is the maximum); details: HepG2 Attagene TRANS reporter, mRNA readout
# Nuclear receptor subfamily 4 group A member 2 (Homo sapiens), sequence (P43354 whole entry, looked up, the tested form may be a part): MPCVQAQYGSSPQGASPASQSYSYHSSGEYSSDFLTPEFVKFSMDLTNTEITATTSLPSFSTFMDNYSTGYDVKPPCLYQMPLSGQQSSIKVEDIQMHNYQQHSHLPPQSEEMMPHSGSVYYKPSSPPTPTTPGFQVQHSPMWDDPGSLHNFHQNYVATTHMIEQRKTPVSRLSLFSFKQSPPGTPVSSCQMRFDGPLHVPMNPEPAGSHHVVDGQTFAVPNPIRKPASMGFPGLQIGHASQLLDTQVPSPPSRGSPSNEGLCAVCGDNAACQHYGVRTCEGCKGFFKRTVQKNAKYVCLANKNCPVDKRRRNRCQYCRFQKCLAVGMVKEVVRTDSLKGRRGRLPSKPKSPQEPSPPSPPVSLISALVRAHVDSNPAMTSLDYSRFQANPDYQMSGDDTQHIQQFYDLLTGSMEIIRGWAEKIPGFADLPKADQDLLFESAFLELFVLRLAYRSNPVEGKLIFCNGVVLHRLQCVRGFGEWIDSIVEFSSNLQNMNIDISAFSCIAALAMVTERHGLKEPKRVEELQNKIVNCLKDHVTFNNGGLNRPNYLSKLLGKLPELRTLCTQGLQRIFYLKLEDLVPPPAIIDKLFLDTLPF
# Method in brief: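 HepG2 cells transiently transfected with NURR1-Gal4 chimera and GAL4-UAS reporter units; after 24 hr compound exposure, reporter mRNA quantified by RT-PCR and capillary electrophoresis; gain of signal fitted against DMSO.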
# [8] = target: Nuclear respiratory factor 1 (Homo sapiens) (UniProt Q16656); assay: ATG_NRF1_CIS: Attagene CIS-FACTORIAL HepG2 Assay for human Nuclear Respiratory Factor 1 (NRF1) Orphan Gene (AID 2282987); details: HepG2 NRF1 cis-element reporter, Attagene multiplex; actives raise or lower the signal
# Nuclear respiratory factor 1 (Homo sapiens), sequence (Q16656 whole entry, looked up): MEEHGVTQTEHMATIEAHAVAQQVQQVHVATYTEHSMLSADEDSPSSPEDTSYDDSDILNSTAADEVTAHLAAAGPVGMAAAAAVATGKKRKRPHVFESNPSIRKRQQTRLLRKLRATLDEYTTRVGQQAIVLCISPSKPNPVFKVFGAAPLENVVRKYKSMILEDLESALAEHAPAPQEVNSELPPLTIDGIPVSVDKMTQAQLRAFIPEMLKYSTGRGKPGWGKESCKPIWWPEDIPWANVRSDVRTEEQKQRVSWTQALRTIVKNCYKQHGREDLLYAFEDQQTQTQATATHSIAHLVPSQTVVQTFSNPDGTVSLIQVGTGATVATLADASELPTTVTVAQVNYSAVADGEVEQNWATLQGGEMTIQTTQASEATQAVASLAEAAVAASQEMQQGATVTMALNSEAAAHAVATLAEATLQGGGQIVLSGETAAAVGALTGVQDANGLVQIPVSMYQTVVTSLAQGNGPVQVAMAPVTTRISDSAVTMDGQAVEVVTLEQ
# Method in brief: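 Measured: fluorescent reporter-specific RT-PCR products from transfected HepG2 cells, separated by capillary electrophoresis. Exposure lasted 24 h. Analysis used bidirectional curve fitting with DMSO as negative control.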
# [9] = target: Retinoic acid receptor RXR-alpha (Homo sapiens) (UniProt P19793); assay: ATG_RXRa_TRANS: Attagene TRANS-FACTORIAL HepG2 Assay for human Retinoid X Receptor alpha (RXRa) (AID 2283012; active = hit-call score of the fitted dose curve at least 0.9, where 1 is the maximum)
# Retinoic acid receptor RXR-alpha (Homo sapiens), sequence (P19793 whole entry, looked up, the tested form may be a part): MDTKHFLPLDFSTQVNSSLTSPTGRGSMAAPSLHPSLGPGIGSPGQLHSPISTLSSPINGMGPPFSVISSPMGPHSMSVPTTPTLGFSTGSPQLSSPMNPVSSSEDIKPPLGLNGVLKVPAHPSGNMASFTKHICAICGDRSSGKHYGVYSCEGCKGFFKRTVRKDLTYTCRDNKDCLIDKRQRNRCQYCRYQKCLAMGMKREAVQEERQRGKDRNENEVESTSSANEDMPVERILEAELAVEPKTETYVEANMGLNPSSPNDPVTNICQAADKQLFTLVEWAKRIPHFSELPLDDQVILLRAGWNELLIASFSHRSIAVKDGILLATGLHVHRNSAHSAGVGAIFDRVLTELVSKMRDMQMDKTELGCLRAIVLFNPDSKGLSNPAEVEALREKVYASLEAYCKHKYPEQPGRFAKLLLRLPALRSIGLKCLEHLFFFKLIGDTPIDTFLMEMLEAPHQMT
# Method in brief: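 HepG2 cells transiently transfected with GAL4-UAS reporter units and chimeric RXRa-Gal4 protein, treated 24 h. Reporter mRNA measured by RT-PCR, fluorescent labelling, HpaI digestion and capillary electrophoresis. Induction fitted against DMSO.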
# [10] = target: Cellular tumor antigen p53 (Homo sapiens) (UniProt P04637); assay: TOX21_p53_BLA_p2_ratio: Tox21 HCT-116 p53 Agonism Beta-lactamase Assay, Ratio, Phase 2 (AID 2283592; active = hit-call score of the fitted dose curve at least 0.9, where 1 is the maximum)
# Cellular tumor antigen p53 (Homo sapiens), sequence (P04637 whole entry, looked up): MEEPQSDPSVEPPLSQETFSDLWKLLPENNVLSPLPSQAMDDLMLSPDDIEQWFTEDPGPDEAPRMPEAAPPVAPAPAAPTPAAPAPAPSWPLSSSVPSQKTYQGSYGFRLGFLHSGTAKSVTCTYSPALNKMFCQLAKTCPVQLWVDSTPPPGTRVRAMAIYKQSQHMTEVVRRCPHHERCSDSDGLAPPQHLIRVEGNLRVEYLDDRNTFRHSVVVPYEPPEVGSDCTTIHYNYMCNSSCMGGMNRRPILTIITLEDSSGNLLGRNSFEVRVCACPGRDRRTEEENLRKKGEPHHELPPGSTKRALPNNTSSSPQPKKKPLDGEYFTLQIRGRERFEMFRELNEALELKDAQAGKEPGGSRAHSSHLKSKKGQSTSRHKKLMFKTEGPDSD
# Method in brief: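 Human colon HCT116 cells with an inducible p53 beta-lactamase reporter are exposed to test chemicals for 16 h at 37C. Reporter induction is read as the 460/530 nm emission ratio after CCF4-AM loading, normalized to DMSO.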
# [11] = target: Cellular tumor antigen p53 (Homo sapiens) (UniProt P04637); assay: TOX21_p53_BLA_p3_ratio: Tox21 HCT-116 p53 Agonism Beta-lactamase Assay, Ratio, Phase 3 (AID 2283596; active = hit-call score of the fitted dose curve at least 0.9, where 1 is the maximum)
# Method in brief: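 HCT116 p53-bla cells (4000/well) given compound in DMSO (217-fold dilution) after 5 h, incubated 16 h at 37C. CCF4-AM substrate 2 h at room temperature; 460/530 nm emission ratio, gain fitted against DMSO.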
# [12] = target: Cellular tumor antigen p53 (Homo sapiens) (UniProt P04637); assay: TOX21_p53_BLA_p4_ratio: Tox21 HCT-116 p53 Agonism Beta-lactamase Assay, Ratio, Phase 4 (AID 2283601; active = hit-call score of the fitted dose curve at least 0.9, where 1 is the maximum)
# Method in brief: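 HCT-116 p53 beta-lactamase reporter cells (4000/well) preincubated 5 h, then compound (217-fold dilution of DMSO stock) for 16 h at 37C. CCF4-AM substrate added 2 h at room temperature; 460/530 nm emission ratio fitted upward versus DMSO.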
# [13] = ATG_M_61_CIS: Attagene CIS-FACTORIAL HepG2 Assay for M61 Transcription Factor (Internal Marker) (AID 2282937); details: HepG2 Attagene CIS-FACTORIAL M61 internal marker reporter; actives raise or lower the signal
# Method in brief: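 Transfect HepG2 with MRTUs; dose 24 h; isolate RNA; reverse-transcribe with DNase I treatment; PCR-amplify, FAM-label and cut with HpaI for 2 h at 37 C; resolve by CE. Bidirectional fitting against DMSO.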
# [14] = target: Hepatocyte nuclear factor 6 (Homo sapiens) (UniProt Q9UBC0); assay: ATG_HNF6_CIS: Attagene CIS-FACTORIAL HepG2 Assay for human Hepatocyte Nuclear Factor 6 (HNF6) (AID 2282952); details: HepG2 Attagene cis-factorial HNF6 reporter transcription; actives raise or lower the signal
# Hepatocyte nuclear factor 6 (Homo sapiens), sequence (Q9UBC0 whole entry, looked up): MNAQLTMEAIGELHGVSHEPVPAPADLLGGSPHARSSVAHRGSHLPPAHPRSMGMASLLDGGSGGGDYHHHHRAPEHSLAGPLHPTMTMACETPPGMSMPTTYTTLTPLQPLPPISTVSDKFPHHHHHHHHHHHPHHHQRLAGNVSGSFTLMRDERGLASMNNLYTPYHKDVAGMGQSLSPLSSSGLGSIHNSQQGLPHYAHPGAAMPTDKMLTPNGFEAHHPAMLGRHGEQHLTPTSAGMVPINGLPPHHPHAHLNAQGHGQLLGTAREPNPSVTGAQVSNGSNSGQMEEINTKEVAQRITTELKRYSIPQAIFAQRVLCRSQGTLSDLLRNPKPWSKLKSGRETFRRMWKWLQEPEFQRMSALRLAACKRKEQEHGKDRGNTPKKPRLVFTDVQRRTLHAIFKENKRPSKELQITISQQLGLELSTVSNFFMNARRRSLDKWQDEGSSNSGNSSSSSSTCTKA
# Method in brief: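 Cells are HepG2 carrying transiently transfected cis-promoter reporter units. Treatment lasts 24 h, after which reporter transcripts are reverse-transcribed, amplified, FAM-labelled and sized by capillary electrophoresis. DMSO serves as baseline.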
# [15] = ATG_PPRE_CIS: Attagene CIS-FACTORIAL HepG2 Assay for human Peroxisome Proliferator-activated Response Element (PPRE) (AID 2282958); details: HepG2 PPRE cis-element reporter, Attagene transcription factor profiling; actives raise or lower the signal
# Method in brief: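 PPRE activity in HepG2: transient cis-reporter transfection, 24 h compound incubation, reporter mRNA by RT-PCR and CE fluorescence; gain/loss fitted against DMSO.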
# [16] = target: Transcriptional activator Myb (Homo sapiens) (UniProt P10242); assay: ATG_Myb_CIS: Attagene CIS-FACTORIAL HepG2 Assay for human Myeloblastosis (Myb) Proto-Oncogene Transcription Factor (AID 2282986); details: HepG2 Attagene CIS-FACTORIAL Myb reporter transcription; actives raise or lower the signal
# Transcriptional activator Myb (Homo sapiens), sequence (P10242 whole entry, looked up): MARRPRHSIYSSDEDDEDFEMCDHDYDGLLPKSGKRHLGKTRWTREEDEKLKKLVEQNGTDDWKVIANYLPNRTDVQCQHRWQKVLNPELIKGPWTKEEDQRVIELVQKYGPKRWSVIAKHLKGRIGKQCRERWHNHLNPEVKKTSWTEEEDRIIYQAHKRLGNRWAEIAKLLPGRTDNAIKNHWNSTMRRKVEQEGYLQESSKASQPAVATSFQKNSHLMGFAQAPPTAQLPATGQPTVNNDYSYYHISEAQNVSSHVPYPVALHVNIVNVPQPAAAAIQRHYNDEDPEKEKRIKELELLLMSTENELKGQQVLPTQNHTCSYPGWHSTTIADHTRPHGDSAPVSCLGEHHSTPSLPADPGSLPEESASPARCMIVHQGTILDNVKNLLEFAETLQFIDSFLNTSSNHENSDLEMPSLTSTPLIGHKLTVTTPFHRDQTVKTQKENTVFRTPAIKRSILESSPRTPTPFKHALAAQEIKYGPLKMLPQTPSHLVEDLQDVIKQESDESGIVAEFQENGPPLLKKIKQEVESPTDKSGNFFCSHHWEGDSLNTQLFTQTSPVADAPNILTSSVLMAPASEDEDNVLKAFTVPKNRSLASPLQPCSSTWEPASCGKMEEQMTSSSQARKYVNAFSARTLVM
# Method in brief: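 After 24 h of compound dosing, total RNA from transfected HepG2 cells is reverse-transcribed and the reporter sequences amplified, labeled and separated by capillary electrophoresis. Values come from bidirectional fitting against DMSO.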
# [17] = ATG_TCF_b_cat_CIS: Attagene CIS-FACTORIAL HepG2 Assay for human T-Cell-Factor with beta-catenin (TCF/b-cat) (AID 2282965); details: HepG2 TCF/beta-catenin cis-reporter transcription, actives raise or lower the signal
# Method in brief: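 Cells of the HepG2 line carry transiently transfected reporter units whose promoters respond to endogenous factors. Twenty-four hours post-dosing, reporter mRNA induction is measured by fluorescent RT-PCR and capillary electrophoresis, with DMSO as baseline.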
# [18] = ATG_M_06_TRANS: Attagene TRANS-FACTORIAL HepG2 Assay for M06 Transcription Factor (Internal Marker) (AID 2282983; active = hit-call score of the fitted dose curve at least 0.9, where 1 is the maximum;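 note: reporter transcript level by RT-PCR then capillary electrophoresis fluorescence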); details: HepG2 Attagene TRANS M06 internal marker reporter
# Method in brief: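 Internal-marker background readout from a multiplexed TRANS reporter system in HepG2; 24 h dosing; mRNA induction quantified by RT-PCR plus capillary electrophoresis fluorescence; DMSO as negative control and baseline.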
# [19] = target: Cellular tumor antigen p53 (Homo sapiens) (UniProt P04637); assay: TOX21_p53_BLA_p5_ratio: Tox21 HCT-116 p53 Agonism Beta-lactamase Assay, Ratio, Phase 5 (AID 2283599; active = hit-call score of the fitted dose curve at least 0.9, where 1 is the maximum)
# Method in brief: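 HCT-116 p53-bla cells (4000/well) plated 5 h, dosed with compound (217-fold DMSO dilution) for 16 h at 37 C; CCF4-AM substrate 2 h at room temperature. Activity is the 460/530 nm emission ratio (405 nm excitation), fitted in gain-of-signal direction versus DMSO.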
# [20] = target: Transcription factor E2F1 (Homo sapiens) (UniProt Q01094); assay: ATG_E2F_CIS: Attagene CIS-FACTORIAL HepG2 Assay for human E2F Transcription Factor 1 (AID 2282935); details: HepG2 Attagene cis-reporter, E2F reporter RNA transcripts; actives raise or lower the signal
# Transcription factor E2F1 (Homo sapiens), sequence (Q01094 whole entry, looked up): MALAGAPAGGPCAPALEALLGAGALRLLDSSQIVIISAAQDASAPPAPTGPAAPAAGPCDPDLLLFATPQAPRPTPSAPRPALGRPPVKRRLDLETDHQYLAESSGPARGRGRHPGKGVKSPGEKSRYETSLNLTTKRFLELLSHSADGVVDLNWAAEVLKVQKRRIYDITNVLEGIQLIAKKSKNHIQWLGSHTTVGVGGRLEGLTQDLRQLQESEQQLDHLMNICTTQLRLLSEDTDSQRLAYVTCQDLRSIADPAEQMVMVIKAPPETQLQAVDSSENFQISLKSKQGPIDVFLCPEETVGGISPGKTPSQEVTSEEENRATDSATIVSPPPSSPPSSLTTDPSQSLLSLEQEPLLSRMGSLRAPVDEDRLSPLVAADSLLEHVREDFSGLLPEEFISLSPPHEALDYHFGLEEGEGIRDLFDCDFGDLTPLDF
# Method in brief: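 Endogenous E2F1 activity read through cis-promoter reporter units transfected into HepG2. After 24 h compound treatment, reporter mRNA measured by RT-PCR, HpaI digestion and capillary electrophoresis. Bidirectional fit versus DMSO.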
smiles,measurement,setting,value
O=P(O)(Oc1ccccc1)Oc1ccccc1,outcome,[1],inactive
same,outcome,[2],inactive
same,outcome,[3],inactive
same,outcome,[4],inactive
same,outcome,[5],inactive
same,outcome,[6],inactive
same,outcome,[7],inactive
same,outcome,[8],inactive
same,outcome,[9],inactive
same,outcome,[10],inactive
same,outcome,[11],inactive
same,outcome,[12],inactive
CC1(C)CC(=O)CC(C)(C)N1[O],outcome,[13],inactive
same,outcome,[3],inactive
same,outcome,[14],inactive
same,outcome,[4],inactive
same,outcome,[6],inactive
same,outcome,[15],inactive
same,outcome,[7],inactive
same,outcome,[16],inactive
same,outcome,[8],inactive
same,outcome,[10],inactive
same,outcome,[12],inactive
O=CNC(N1CCN(C(NC=O)C(Cl)(Cl)Cl)CC1)C(Cl)(Cl)Cl (centres undefined),outcome,[13],inactive
same,outcome,[1],inactive
same,outcome,[2],inactive
same,outcome,[3],inactive
same,outcome,[14],inactive
same,outcome,[5],inactive
same,outcome,[6],inactive
same,outcome,[15],inactive
same,outcome,[17],inactive
same,outcome,[18],inactive
same,outcome,[7],inactive
same,outcome,[16],inactive
same,outcome,[8],inactive
same,outcome,[9],inactive
same,outcome,[10],inactive
same,outcome,[11],inactive
same,outcome,[19],inactive
CC(=O)/C=C/c1ccccc1,outcome,[20],inactive
same,outcome,[13],inactive
same,outcome,[1],inactive
same,outcome,[3],inactive
same,AC50,[14],70.9 µM (active)
same,AC50,[4],156 µM (active)
same,AC50,[5],37.8 µM (active)
same,outcome,[6],inactive
same,outcome,[15],inactive
same,outcome,[17],inactive
same,outcome,[18],inactive
same,outcome,[7],inactive
same,outcome,[16],inactive
same,outcome,[8],inactive
same,outcome,[9],inactive
CC(C)CCCCCCCOP(=O)(Oc1ccccc1)Oc1ccccc1,outcome,[13],inactive
same,outcome,[1],inactive
same,outcome,[2],inactive
same,outcome,[3],inactive
same,outcome,[14],inactive
same,outcome,[4],inactive
same,outcome,[5],inactive
same,outcome,[6],inactive
same,outcome,[15],inactive
same,outcome,[18],inactive
same,AC50,[7],26.6 µM (active)
same,outcome,[16],inactive
same,outcome,[8],inactive
same,outcome,[10],inactive
same,outcome,[11],inactive
same,outcome,[19],inactive
same,outcome,[12],inactive
Cc1ccccc1CCl,outcome,[20],inactive
same,outcome,[13],inactive
same,outcome,[1],inactive
same,outcome,[2],inactive
same,outcome,[3],inactive
same,outcome,[4],inactive
same,outcome,[5],inactive
same,outcome,[6],inactive
same,outcome,[15],inactive
same,outcome,[17],inactive
same,outcome,[18],inactive
same,outcome,[8],inactive
same,outcome,[9],inactive
same,outcome,[10],inactive
same,outcome,[11],inactive
same,outcome,[19],inactive
same,outcome,[12],inactive
CCCCCCCCCCCC#N,outcome,[13],inactive
same,outcome,[1],inactive
same,outcome,[2],inactive
same,outcome,[3],inactive
same,outcome,[14],inactive
same,AC50,[5],136 µM (active)
same,outcome,[6],inactive
same,outcome,[15],inactive
same,outcome,[17],inactive
same,outcome,[7],inactive
same,outcome,[8],inactive
same,outcome,[9],inactive
same,outcome,[10],inactive
same,outcome,[11],inactive
same,outcome,[19],inactive
same,outcome,[12],inactive
CC1OC(C)OC(C)O1 (centres undefined),outcome,[20],inactive
same,outcome,[13],inactive
same,outcome,[2],inactive
same,outcome,[3],inactive
same,outcome,[14],inactive
same,outcome,[4],inactive
same,outcome,[15],inactive
same,outcome,[17],inactive
same,outcome,[16],inactive
same,outcome,[9],inactive
same,outcome,[10],inactive
same,AC50,[11],34.1 µM (active)
same,outcome,[11],inactive
same,outcome,[19],inactive
same,outcome,[12],inactive
O=P1(NCCCl)OCCCN1CCCl (centres undefined),outcome,[20],inactive
same,outcome,[1],inactive
same,outcome,[2],inactive
same,outcome,[3],inactive
same,outcome,[4],inactive
same,outcome,[5],inactive
same,outcome,[6],inactive
same,outcome,[17],inactive
same,outcome,[8],inactive
